# Measurements: the supplement of paper PMC7156485
# ± gives the standard deviation of the averaged measurements.
# Tested on: TDF
# Assay: cell number relative to DMSO (% of DMSO); higher = more cells (less growth inhibition / toxicity)
# Conditions: concentration: 10 µM; 24 h
# Outline: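 For HCC1569 and TDF cells, compounds at 10 µM were applied for 24 h at 37 °C in triplicate in 384-well plates. Cells were fixed in 3.7% formaldehyde, stained for H1.0 and with DAPI, and imaged at ×10 over six fields per well. The endpoint, H1.0 nuclear intensity or cell number, is shown as percent of the plate control using the median of replicates. Positional effects were smoothed for HCC1569 only.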
# 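Note: TDF denotes transformed human dermal fibroblasts of mesenchymal origin.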
row,SMILES,cell number
1,COc1ccc(CC(=O)NC(N=C(NC#N)Nc2cccc3ncccc23)C(C)(C)C)cc1OC (configuration not stated),107
2,CN1CCCC1c1cccnc1.Cc1ccc(C(=O)OC(C(=O)O)C(OC(=O)c2ccc(C)cc2)C(=O)O)cc1 (stereo not drawn) [(+)-Nicotine (+)-di-p-toluoyl tartrate],109
3,CC(C)NCC(O)c1cc(O)cc(O)c1.CC(C)NCC(O)c1cc(O)cc(O)c1.O=S(=O)(O)O (configuration not stated) [Metaproterenol hemisulfate],106
4,Cc1ccc(NC2=CC(=O)c3sc(C)nc3C2=O)cc1 [Cdk4 Inhibitor III],12
5,CC1CC2C3CCC4=CC(=O)C=CC4(C)C3(F)C(O)CC2(C)C1(O)C(=O)CO (configuration not stated) [Dexamethasone],102
6,O=c1[nH]c2cc(Cl)ccc2c(O)c1-c1cccc(Oc2ccccc2)c1,94.2
7,NS(=O)(=O)c1cc2c(cc1Cl)NC(C1CC3C=CC1C3)NS2(=O)=O (configuration not stated) [Cyclothiazide],105
8,CC(C)Cc1ccc(C(C)C(=O)O)cc1 (racemic),112
9,CN(C)CCCSc1ccccc1NC(=O)C=Cc1ccccc1 [Cinanserin],102
10,CCCCCC(O)C=CC1C=CC(=O)C1CCCCCCC(=O)O (configuration not stated) [Prostaglandin A1],98 ± 2.2
11,CCCCCCCCCCCCCCCCn1cc[n+](Cc2ccccc2)c1C.[I-],103
12,O=C(Nc1cccc(C(=O)Nc2ccc(S(=O)(=O)[O-])c3cc(S(=O)(=O)[O-])cc(S(=O)(=O)[O-])c23)c1)Nc1cccc(C(=O)Nc2ccc(S(=O)(=O)[O-])c3cc(S(=O)(=O)[O-])cc(S(=O)(=O)[O-])c23)c1.[Na+].[Na+].[Na+].[Na+].[Na+].[Na+],110
13,CCCCCC=CCC=CCC=CC=CC1CCCC(=O)O1 (racemic),97
14,"O=C(O)Cc1ccc(O)c(O)c1 [3,4-Dihydroxyphenylacetic acid]",102
15,C1COC(NC(C2CC2)C2CC2)=N1 [Rilmenidine hemifumarate],108
16,O=C(O)CCCCCCCC(=O)O [Azelaic acid],101

row,SMILES,cell number
1,"Cc1ccc(Cl)c(Nc2ccccc2C(=O)[O-])c1Cl.[Na+] [sodium 2-(2,6-dichloro-3-methylanilino)benzoate]",111
2,COc1c(N2CCNC(C)C2)c(F)cc2c(=O)c(C(=O)O)cn(C3CC3)c12 (configuration not stated) [Gatifloxacin],107
3,CC(C(O)c1ccc(O)cc1)N1CCC(Cc2ccccc2)CC1.CC(C(O)c1ccc(O)cc1)N1CCC(Cc2ccccc2)CC1.O=C(O)C(O)C(O)C(=O)O (configuration not stated) [Ifenprodil tartrate],108
4,O=C1CC(c2ccc(O)cc2)Oc2cc(OC3OC(CO)C(O)C(O)C3O)cc(O)c21 (configuration not stated) [Narigenin-7-O-glucoside],103
5,COCCc1ccc(OCC(O)CNC(C)C)cc1.COCCc1ccc(OCC(O)CNC(C)C)cc1.O=C(O)C(O)C(O)C(=O)O (racemic),106
6,COc1ccccc1N1CCN(CCCNc2cc(=O)n(C)c(=O)n2C)CC1.Cl [Urapidil hydrochloride],102
7,CN(C)CCOC(c1ccccc1)c1ccccc1.Cl [Diphenhydramine.HCl],103
8,"COC1C=CC=C(C)C(=O)NC2=CC(=O)C=C(C2=O)C(OC)C(C)CC(OC)C(OC)C(C)C=C(C)C1OC(N)=O (configuration not stated) [Herbimycin A, Streptomyces sp.]",54.7
9,Clc1ccc(CON=C(Cn2ccnc2)c2ccc(Cl)cc2Cl)c(Cl)c1 [Oxiconazole],101
10,Cl.c1ccc(C2CN3CCSC3=N2)cc1 (configuration not stated) [Tetramisole hydrochloride],114
11,O=C(C=Cc1ccc(O)cc1)CC(=O)C=Cc1ccc(O)cc1 [Bis demethoxycurcumin],95.1
12,[Cl-].[Li+] [Lithium Chloride],109
13,CCCCCCCCCCCCCCCC(O)C(CO)NC(C)=O (configuration not stated) [C2 Dihydroceramide],114
14,CCN(CC)CCOC(=O)C1(C2CCCCC2)CCCCC1.Cl [Dicyclomine hydrochloride],96.7
15,C[N+](C)(C)CCOC(N)=O [Carbamylcholine],107
16,OC1c2ccccc2N=C2CCCN21 (configuration not stated) [Peganole],93.7
